Bioassay records deposited in PubChem BioAssay by several laboratories.
SARS 3CLpro inh: SARS-CoV 3CLpro protease inhibition. inhibition, % at 6 µM. recombinant SARS-CoV 3CLpro, quenched FRET peptide cleavage. 290,000 tested, 0.14% active. P0C6X7; in the data active = inhibition above about 12%
RecA splice inh: inhibitors of M. tuberculosis RecA intein splicing | P9WHJ3 | cell-free RecA intein splicing, fluorescence | inhibition, % (no concentration beside the values) | 290,000 tested, 0.75% active | AID 2221; in the data active = inhibition above about 30%;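 note: 0% = vehicle wells and 100% = reference inhibitor control wells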
Mtb FBA inh: inhibitors of M. tuberculosis fructose-bisphosphate aldolase | P9WQA3 | purified M. tuberculosis FBA, fluorescence read-out | inhibition, % at 1 µM | 360,000 tested, 2.3% active | AID 588726; in the data active = inhibition above about 27%;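 note: 0% = vehicle and 100% = reference inhibitor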
Target sequence (P9WQA3 whole entry, looked up): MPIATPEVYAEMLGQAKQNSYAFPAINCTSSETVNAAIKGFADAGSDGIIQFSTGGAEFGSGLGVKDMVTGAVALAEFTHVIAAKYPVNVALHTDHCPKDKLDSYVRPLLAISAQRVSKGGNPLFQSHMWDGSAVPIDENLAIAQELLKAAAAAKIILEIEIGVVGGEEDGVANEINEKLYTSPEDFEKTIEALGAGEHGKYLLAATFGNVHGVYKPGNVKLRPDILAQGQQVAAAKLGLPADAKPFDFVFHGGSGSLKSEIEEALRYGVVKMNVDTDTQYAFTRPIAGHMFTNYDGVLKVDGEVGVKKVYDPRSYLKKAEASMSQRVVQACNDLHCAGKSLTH
CCHF vOTU inh: blocks the CCHF virus ovarian tumor domain protease. CCHFV vOTU protease, Pep-AMC fluorescence. inhibition, % at 11.5 µM. 370,000 tested, 0.55% active; note: 0% = vehicle wells with enzyme and 100% = no enzyme wells
GDH-TPI inh: counter-screen for M. tuberculosis FBA inhibitors: GDH-TPI coupled enzymes. GDH-TPI coupled enzyme counterscreen, NADH absorbance. inhibition, % at 4.8 µM. 360,000 tested, 1.2% active;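 note: 0% = DMSO wells and 100% = wells lacking the enzyme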
DUSP3 inh: DUSP3 (human) phosphatase inhibition. 290,000 tested, 0.52% active. P51452. recombinant VHR phosphatase, pNPP absorbance. inhibition, % at 13.3 µM. AID 1654; in the data active = inhibition above about 50%
Target sequence (P51452 whole entry, looked up): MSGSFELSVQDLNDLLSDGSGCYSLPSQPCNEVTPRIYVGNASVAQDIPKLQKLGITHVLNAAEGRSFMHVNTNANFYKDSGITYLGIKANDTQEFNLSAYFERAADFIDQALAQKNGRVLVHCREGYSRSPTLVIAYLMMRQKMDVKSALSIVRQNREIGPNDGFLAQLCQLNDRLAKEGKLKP
Starred values were filed as active, the others as inactive; i = inactive; · = no result given; + = active, no number. Most compounds without a hit are left out; they make up all but 4.7% or so of the library. Cut-off read from the data, not from the text of the source, unless noted: active = inhibition above about 30%; inactive = the rest.

SMILES	SARS 3CLpro inh	RecA splice inh	Mtb FBA inh	CCHF vOTU inh	GDH-TPI inh	DUSP3 inh
COc1ccc(S(=O)(=O)N2CCC(C(=O)NCCC(=O)Nc3ccc(Cl)cc3)CC2)cc1	-6	-4	1	4	10	57*
COC(=O)CC#C[C@H](C)[C@@H](NS(C)(=O)=O)C1CCCCC1	·	·	·	0	·	·
O=C(Nc1ccc(S(=O)(=O)N2CCOCC2)cc1)c1cc(S(=O)(=O)N2CCOCC2)ccc1Cl	-4	2	1	-1	2	10
O=C(CCSc1nc(-c2ccco2)cc(C(F)(F)F)n1)NCC1CCCO1 (stereo unspecified)	-1	1	-1	4	33*	0
CCOc1ccccc1C(=O)Nc1cc2c(cc1N1CCCC1)n(CC)c(=O)n2CC	-1	-6	-2	16	16	31
CC(=O)NCCn1c(SCC(=O)c2ccccc2)nc2ccccc2c1=O	1	-3	0	-2	33*	25
Cc1nc2ccccn2c1C(=O)N/N=C/c1cc(C)n(-c2ccc(Cl)cc2)c1C	0	2	5	15	36*	9
COc1ccc2oc(=N)c(C(=O)Nc3ccccc3)cc2c1	-2	·	4	0	10	36
CC(C)CC(=O)OC(C)(C)[C@@H]1Cc2c(ccc3ccc(=O)oc23)O1	·	·	182*	-69	7	·
COc1ccc(Cn2c(=N)c(C(=O)NCC3CCCO3)cc3c(=O)n4ccccc4nc32)cc1 (stereo unspecified)	-6	-12	9	-5	15	20
COc1ccc(/C=N/NC(=O)c2cccc(S(=O)(=O)N3CCCC3)c2)cc1O	·	·	3	14	14	·
CN(c1cccc(Cl)c1)S(=O)(=O)c1cccc(C(=O)Nc2nc3ccccc3[nH]2)c1	3	8	-2	-1	9	51*
CN1CC(C(=O)O)Cc2c1ccc1ccccc21 (stereo unspecified)	0	-58	102*	-70	6	32
Cc1c[nH]c2cccc(-c3c(Cl)cccc3Cl)c12	·	·	·	12	·	·
COC(=O)c1nc(N)sc1C(C)C	-2	-6	-3	13	-3	53*
CCOC(=O)[C@]12CCCCC/C=C\1N(CCc1ccc(Cl)cc1)C(=O)[C@H]2CC(=O)NCCc1ccccc1OC	·	·	·	9	·	·
CC(N)c1csc(Nc2ccc(C(=O)c3ccccc3)cc2)n1 (stereo unspecified)	·	·	0	27	23	·
COc1cc(/C=N/NC(=O)Cc2c[nH]c3ccccc23)cc(OC)c1OC	4	-2	1	1	-3	14
O=C(Nc1ccc(-c2nc3ccccc3[nH]2)cc1)c1ccco1	3	2	-1	·	42*	-18
COc1ccc(/C=C/c2nnc(NC(=O)CSc3ccc(C)cc3)s2)cc1	5	-3	2	-10	-6	-4
CCc1nc2c(OCc3ccccc3)cccn2c1N(C)C(=O)c1ccc2c(c1)OCO2	·	·	4	-5	5	·
COC(=O)C1=C(C)N(Cc2cccc(C(F)(F)F)c2)C(=NCc2ccc(OC)cc2)NC1c1ccc(F)cc1 (stereo unspecified)	·	·	·	17	·	·
O=C(NCC(=O)N(Cc1cccs1)C(C(=O)NC1CCCC1)c1cccnc1)c1ccco1 (stereo unspecified)	2	-1	117*	8	-3	3
COCCn1c(=N)c(C(=O)NCCc2ccccc2)cc2c(=O)n3cccc(C)c3nc21	-4	i	117*	-100	-2	·
Cc1cc(=O)oc2c3c(cc(OCC(=O)NCc4cccnc4)c12)OC(C)(C)CC3	-2	-10	+	-207	22	13
SMILES	SARS 3CLpro inh	RecA splice inh	Mtb FBA inh	CCHF vOTU inh	GDH-TPI inh	DUSP3 inh
Cc1cccc(-n2c(O)c(/C=N/NC(=O)c3ccccc3Cl)c3ccccc3c2=O)n1	4	-39	27	-25	35*	9
COC(=O)C(NC(=O)c1ccccc1)=C(C)C	1	-2	2	8	6	-5
CN1C(=O)[C@@]2(C3=C(CCCC3=O)OC3=C2C(=O)CC(C)(C)C3)c2ccccc21	·	·	·	-15	·	·
CN(C)CCCOC(=O)COc1ccc(Br)cc1	-5	-1	-1	-3	-6	8
CCOC(=O)c1sc2nc(CC(=O)OC)nc(NCCN3CCOCC3)c2c1C	3	-1	18	-3	24	-6
CC(=O)Nc1ccc(CN2C(=O)C(CCc3ccccc3)ON=C2c2cnccn2)cc1 (stereo unspecified)	·	·	-3	-1	6	·
C=CCOc1c2ccc(C(=O)NCc3ccc(C)cc3)cc2nn1C	-3	-1	13	-20	-10	-10
O=C1CS/C(=N/N=C/c2c[nH]c3ccccc23)N1	-2	-5	1	2	35*	13
COc1ccc(-c2cc3nc4n(c(=O)c3s2)CCCCC4)cc1	-1	-2	+	-44	24	27
Nc1nc(NCCCN2CCOCC2)nc(Nc2ccc(F)cc2)c1[N+](=O)[O-]	-4	0	-3	9	19	0
Cc1cccc(C)c1NC(=O)CSc1nc(-c2ccco2)cc(C(F)(F)F)n1	-5	1	2	3	33*	18
COc1ccc2c(c1)/C(=C\c1cccc(/C=C3/C(=O)Nc4ccc(OC)cc43)n1)C(=O)N2	·	·	-1	-15	33*	·
COCc1cc(=O)n2c([nH]c3ccccc32)c1C#N	-3	-79	+	-225	19	-19
COc1ccccc1OCCN1C(=O)S/C(=C\c2ccco2)C1=O	4	3	-8	7	34*	10
COc1c(N2CCNC(C)C2)c(F)cc2c(=O)c(C(=O)O)cn(C3CC3)c12 (stereo unspecified)	·	-1	·	·	·	·
CCc1cc(=O)oc2c3c(cc(OCC(=O)NCCN4CCOCC4)c12)OC(C)(C)CC3	2	·	176*	-166	15	0
CCn1ncc(CN2CCC(Oc3ccc(C(=O)N4CCCC4)cc3)CC2)c1C	1	-1	-1	2	0	8
CC(=O)c1ccc(NC(=O)COC(=O)C2C3CC4OC(=O)C2C4C3)cc1 (stereo unspecified)	-1	2	4	12	3	31
COc1cc(/C=C2\SC(N3CCCCC3)=NC2=O)cc(OC)c1OC	4	0	0	13	33*	-2
CC(C)OC(=O)CSc1nnc(CNc2ccc(Cl)cc2)n1C	0	-2	4	-16	4	17
COc1ccc(CNC(=O)C2CCC(=O)N(CCCN3CCCC3=O)C2)c(OC)c1 (stereo unspecified)	0	-4	2	1	7	24
Cc1cc(=O)[nH]c(SCC(=O)N2C(C)CCCC2C)n1 (stereo unspecified)	5	-3	-1	1	-2	-9
COc1ccc(C(=O)NNC(=S)NC(=O)c2cccc([N+](=O)[O-])c2)cc1	·	0	0	1	35*	·
Cc1ccc(-c2cc(C(=O)N3CC(C)OC(C)C3)c3ccccc3n2)o1 (stereo unspecified)	·	-1	146*	-230	12	·
CC(=O)N/C(=N\c1nc(C)cc(C)n1)Nc1ccc2ccccc2c1	-3	3	1	-12	12	54*
Cc1cccc(-n2c(O)c(C=NC3CCS(=O)(=O)C3)c3ccccc3c2=O)c1C (stereo unspecified)	1	-2	2	16	31*	34
COc1cc2c(cc1OC)n(CC(=O)NC1CCCCCC1)n1c(C)cc(=O)nc21	-5	0	113*	-66	12	11
COc1cc(C(=O)NN=Cc2ccc(N(C)C)cc2)cc(OC)c1OC	·	·	-2	-6	42*	·
CC(=O)N1CCN(c2ccc(N=Cc3c(O)n(Cc4ccccc4)c(=O)[nH]c3=O)cc2)CC1	-5	-7	-4	-3	33*	4
